Several values for one entry are separate records, joined by “and”; a condition that tells them apart may be missing. Equal entries are not always repeated. About 83,000 compounds went through this panel and 20% of them were active in at least one assay; those are over-represented in the sample as a whole.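 Cells were grown in 96-well plates and exposed to the test compound at a single concentration for 48 hours; results are reported as percent growth, with values below 10 considered active.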 Activity calls are given as the source filed them.

The first test has as its system SNB-19 CNS. The experiment in a line: NCI-60 one-dose screen, 48 h (100 = growth as untreated, 0 = no growth, -100 = all killed). The following applies: 10 µM. The protocol:
Growth inhibition of the SNB-19 human tumor cell line is measured as a screen for anti-cancer activity. Cells are grown in 96 well plates and exposed to the test compound for 48 hours. Compounds are tested at a single concentration, which is 10^-5 M for most compounds. The reported endpoint is percent growth (GI% or GIPRCNT), where numbers from 0 - 100% represent growth inhibition, and numbers from -100% - 0 represent cell death. For example, a value of 40 represents 60% growth inhibition. A value of 0 means no net growth occurred over the course of the experiment. A value of -40 indicates 40% of cells at the beginning of the experiment died by the end of the experiment. A value of -100 means all cells are dead at the end of the experiment.
NCI-60 Human Tumor Cell Lines Screen was performed using the standard one-dose NCI protocol, which is described in more detail at https://dtp.cancer.gov/discovery_development/nci-60/default.htm.
Compounds with GIPRCNT values below 10 were considered active. Activity score was based on GIPRCNT using the following formula: […]
Score is 0 for GIPRCNT values of 100 or above, 50 for GIPRCNT values of 0, and 100 for GIPRCNT values of -100.
Consider `S=c1nc[nH]c2nc[nH]c12`, for which the growth was 96.3% (inactive).

The test is the same for the next values; noted with them: 10 µM unless noted.
For the compound `Cc1cc(O)c(C(C)C)cc1N=O`, the growth was 96.1% (inactive) and 99.4% (inactive). Same read-out and setting: with `O=C(NC(=O)c1ccc(F)c(Cl)c1)NC1CC1` the figure was 104% (inactive). The same measure, in the same setting: with `CC1NC(C)c2ccc3ccccc3c2O1` (stereo not given) the figure was 104% (inactive); with `CC(O)CCNC(c1ccccc1)C(O)c1ccccc1` (stereo not given), 103% (inactive). Still for that read-out and setting: with `CCC(C)(O)CCC(C)(O)CC` (stereo not given) the figure was 105% (inactive); with `COc1ccc2oc3cc(NCCN(C)C)ccc3c(=O)c2c1`, 92.7% (inactive) and 76.1% (inactive). With `Cc1onc(-c2c(F)cccc2Cl)c1-c1ncc(-c2ccc(Cl)cc2)o1`, the growth was 80.7% (inactive) and 40% (inactive). Still for that read-out and setting: with `Cc1ccc(C(=O)c2ccc(C)cc2)cc1` the figure was 86.9% (inactive) and 105% (inactive); with `CCCCNC(=O)c1ccccc1C`, 98.2% (inactive). Same read-out and setting: with `NC(=O)Cc1nc(O)cc(=O)[nH]1` the figure was 96.9% (inactive); with `CC(=O)Nc1ccc(OC(C)=O)cc1`, 35.2% (inactive) and 111% (inactive). On the same count and under the same terms, next, `CCCCCCCCCCCCCCCCC(=O)O`: 105% (inactive); `COc1cc2c(cc1O)C(=O)CCCC2`: 101% (inactive); `NNC(=O)Nc1ccccc1`: 102% (inactive). With `O=C(c1ccncc1)c1c(Cc2ccccc2)ccc2ccccc12`, the growth is 96.7% (inactive). `Cc1nc2c(=O)[nH]c(=S)[nH]c2[nH]c1=O`: the growth was 104% (inactive) and 102% (inactive). The same measure, in the same setting: next, `O=C1C=CC[C@H](/C=C/c2ccccc2)O1`: 66.3% (inactive) and 17.5% (inactive). Still for that read-out and setting: with `O=C1C(=O)c2ccccc2C(O)=C1CC=C(Cl)Cl` the figure was 52.9% (inactive) and 61.9% (inactive). Still for that read-out and setting: with `COc1ccc(C(=O)C(O)c2ccc(OC)cc2)cc1` (stereo not given) the figure was 109% (inactive) and 111% (inactive); with `Nc1c(Cl)cc2c(c1Br)C(=O)c1ccccc1C2=O`, 88.8% (inactive); with `CCOC(=O)c1ccc(N2C(=O)C(Cl)(c3ccccc3)C2c2ccco2)cc1` (stereo not given), 76.4% (inactive). Regarding `N=c1sc2ccccc2n1CC(=O)O`, the growth was 101% (inactive).

With `Cc1nc(Nc2ccc(Cl)cc2)c2cnn(-c3ccccc3)c2n1`, the growth was 102% (inactive). As to `CC1=CC(=O)c2cccc(NC3=NCCO3)c21`, the growth was 104% (inactive). On the same count and under the same terms, with `CN1C2C=CC(=O)C1C1C(=O)N(c3ccccc3)C(=O)C12` (stereo not given) the figure was 95.7% (inactive); with `NCCSSC/C=C\CSSCCN`, 105% (inactive).

`N#Cc1ccc(/C=C/C(=O)c2ccccc2)cc1`: the growth is 89.9% (inactive). `O=C(O)Cc1cc(=O)[nH]n(-c2ccccc2)c1=O`: the growth is 119% (inactive).

Consider `O=C(/C=C/C=C/c1ccc2c(c1)OCO2)N1CCCCC1`, for which the growth was 97.2% (inactive) and 99.6% (inactive). Same read-out and setting: with `Nc1nc(N)c2cc(S(=O)(=O)c3ccccc3)ccc2n1` the figure was 38.4% (inactive) and 49.2% (inactive); with `O=COCCCc1ccccc1`, 96.7% (inactive); with `O=C(NC(CSSCC(NC(=O)OCc1ccccc1)C(=O)O)C(=O)O)OCc1ccccc1` (stereo not given), 93.2% (inactive) and 104% (inactive). On the same count and under the same terms, with `CS(=O)(=O)c1nsc(N)n1` the figure was 98.5% (inactive); with `CCOC(=O)c1ccc(C(=N)N)cc1`, 113% (inactive); with `NCCCCCC(=O)O`, 103% (inactive) [middle of 4 runs]. Still for that read-out and setting: next, `CC(C)(C)OC(=O)c1ccc(NCc2cc(O)ccc2O)cc1`: 62.6% (inactive); `CCC/C(=N/NC(N)=O)c1ccco1`: 90.1% (inactive); `N#Cc1c[nH]n2ccnc12`: 108% (inactive).

Staying with this test, now noted: 50 µM.
Consider `S=c1nc[nH]c2nc[nH]c12`, for which the growth was 91.6% (inactive).

The values above are taken from PubChem BioAssay (NCI).
